Results from PubChem BioAssay (EPA / NIEHS).
The source made the active and inactive calls. The calls were made as follows: active = hit-call score of the fitted dose curve at least 0.9, where 1 is the maximum; inactive = score below 0.9.

How the values were obtained:
[1] = Tanguay_ZF_120hpf_MUSC: Oregon State University Tanguay Lab 120 Hour Post-fertilization zebrafish Assay for Muscle Malformation (AID 2284401)
Experimental: Tanguay_ZF_120hpf is a whole embryo, multiplexed endpoint assay using zebrafish larvae exposed for 120 hours post fertilization on a 96-well plate.Tanguay_ZF_120hpf_MUSC is one of one assay component(s) measured or calculated from the Tanguay_ZF_120hpf assay. It is designed to make measurements of zebrafish development as detected with brightfield microscopy of developing zebrafish embryos.Data from the assay component Tanguay_ZF_120hpf_MUSC was analyzed into 1 assay endpoints. This assay endpoint, Tanguay_ZF_120hpf_MUSC, was analyzed in the positive analysis fitting direction relative to DMSO as the negative control and baseline of activity. […]
Zebrafish husbandry: Tropical 5D wild-type adult zebrafish were housed in at an approximate density of 1000 per 100 gallon tank at the Sinnhuber Aquatic Research Laboratory, Oregon State University, Corvallis, OR. […] At 24 hpf, embryos were assessed for photomotor response using a custom photomotor response analysis tool (PRAT) and for developmental toxicity endpoints (MO24: mortality at 24 hpf, DP: developmental progression, SM: spontaneous movement, and NC: notochord distortion). At 120 hpf, locomotor activity was measured using Viewpoint Zebralab and assessed for 13 endpoints. […] If mortality occurred for an embryo (at either 24 or 120 hpf), the non-mortality endpoints were not measured.

[2] = Tanguay_ZF_120hpf_BRN: Oregon State University Tanguay Lab 120 Hour Post-fertilization zebrafish Assay for Brain Region Malformation (AID 2284402)
Outline: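 Binary brightfield scoring of brain malformation at 120 hpf in 5D wild-type larvae, chorion removed with pronase at 4 hpf. Static exposure began at 6 hpf, 28C, sealed plates, DMSO 0.64% (vol/vol) as vehicle baseline.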

[3] = Tanguay_ZF_120hpf_TCHR: Oregon State University Tanguay Lab 120 Hour Post-fertilization zebrafish Assay for Touch Responsive (AID 2284403)
Outline: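 Binary touch-response calls are made at 120 hpf in 5D wild-type zebrafish larvae. These larvae were dechorionated with pronase and exposed singly from 6 hpf in sealed, dark plates at 28 °C with 0.64% DMSO final; dead embryos are excluded.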

[4] = Tanguay_ZF_120hpf_ANY: Oregon State University Tanguay Lab 120 Hour Post-fertilization zebrafish Assay for Any Mortality and Malformation (AID 2284404)
Outline: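 Dechorionated Tropical 5D wild-type embryos, one per well from 6 hpf, static exposure in sealed, dark plates at 28C until 120 hpf, 0.64% DMSO final. Brightfield scoring of mortality and malformations as binary presence/absence, pooling 13 morphology endpoints.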

[5] = CCTE_Padilla_ZF_Score.Craniofacial: CCTE's 144 Hour Post-fertilization zebrafish Assay Score for Craniofacial Malformation, Padilla Lab (AID 2284405)
Outline: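 Craniofacial defects were scored at 6 dpf by two blinded observers using stereomicroscopy. Exposure of wild-type embryos began at 6–8 hpf in sealed wells of 10% Hanks' solution at 26C, with chemical removed by rinsing at 5 dpf.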

[6] = CCTE_Padilla_ZF_Score.Edema: CCTE's 144 Hour Post-fertilization zebrafish Assay Score for Edema Malformation, Padilla Lab (AID 2284406)
Outline: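 Edema scored at 6 dpf by two blinded observers under a stereo microscope, in single outbred wild-type larvae exposed from 6-8 hpf in sealed wells (Hanks', 26C, 14:10 h light) and chemical-free after a 5 dpf rinse.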

[7] = CCTE_Padilla_ZF_Score.Spine: CCTE's 144 Hour Post-fertilization zebrafish Assay Score for Spine Malformation, Padilla Lab (AID 2284407)
Outline: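 Spine malformation scored at 6 dpf by two independent blinded observers under stereomicroscope, after static sealed exposure from 6–8 hpf at 26C in Hanks' solution with rinse on 5 dpf. Positive-direction fit against DMSO control.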

[8] = CCTE_Padilla_ZF_Score.Swim_bladder: CCTE's 144 Hour Post-fertilization zebrafish Assay Score for Swim Bladder Malformation, Padilla Lab (AID 2284408)
Outline: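 Swim bladder inflation scored at 6 dpf by two blinded observers under a stereo microscope. Exposure ran from 6–8 hpf in sealed wells of 10% Hanks' at 26C, with rinsing at 5 dpf; DMSO served as baseline.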

[9] = CCTE_Padilla_ZF_Score.Position: CCTE's 144 Hour Post-fertilization zebrafish Assay Score for Position, Padilla Lab (AID 2284409)
Outline: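 Wild-type zebrafish embryos (with chorions) exposed singly from 6–8 hpf in sealed wells of Hanks' solution at 26C, rinsed at 5 dpf. At 6 dpf, blinded assessors scored abnormal water-column position by brightfield stereomicroscopy, relative to DMSO.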

[10] = CCTE_Padilla_ZF_Score.Living: CCTE's 144 Hour Post-fertilization zebrafish Assay Score for Viability, Padilla Lab (AID 2284410);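 also: larval death at 6 dpf judged by absent heartbeat or coagulation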
Experimental: CCTE_Padilla_ZF_Phenotype_Score is a whole embryo, multiplexed assay using zebrafish ova exposed for 144 hours post fertilization on a 96-well plate.CCTE_Padilla_ZF_Score.Living is one of one assay component(s) measured or calculated from the CCTE_Padilla_ZF_Phenotype_Score assay. It is designed to make measurements of zebrafish development as detected with brightfield microscopy of developing zebrafish embryos.Data from the assay component CCTE_Padilla_ZF_Score.Living was analyzed into 1 assay endpoints. This assay endpoint, CCTE_Padilla_ZF_Score.Living, was analyzed in the positive analysis fitting direction relative to DMSO as the negative control and baseline of activity. Using a type of viability reporter, gain-of-signal activity can be used to understand changes in developmentals as they relate to the whole embryo. To generalize the intended target to other relatable targets, this assay endpoint is annotated to the zebrafish development intended target family, where the subfamily is embryonic mortality.
Zebrafish husbandry: Wild type adult zebrafish (Danio rerio; undefined outbred stock obtained from Aquatic Research Organisms, Hampton, NH, 03842) were housed in an AAALAC-approved animal facility at 28C with a 14:10 h light: dark cycle (lights on at 08:30 h). Adult fish (2-3 females per male; density = 15-20 adults per tank) were kept in one of several 9-liter (L) flow-through colony tanks (Aquaneering Inc., San Diego, CA). All adults in a colony tank were placed in a 2 L (static) breeding tank (Aquatic Habitats, Apopka, FL) one hour prior to light onset. Typically, adults from two to three colony tanks were mated on the same day. Two hours after light onset the adults were returned to the colony tank. […]

Measured: AC50

O=C(O)C(F)(F)C(F)(F)C(F)(F)C(F)(F)C(F)(F)C(F)(F)C(F)(F)C(F)(F)C(F)(F)C(F)(F)F
active: [4] 66500 nM | [5] 2410 nM | [6] 2400 nM | [8] 2410 nM | [10] 50700 nM
inactive: all other assays above

O=C(O)C(F)(F)C(F)(F)C(F)(F)C(F)(F)C(F)(F)C(F)(F)F
inactive: all assays above

O=C(O)CCC(F)(C(F)(F)F)C(F)(F)F
inactive: [5] | [6] | [7] | [8] | [9] | [10]
